Legend:
Conditions in all cases: concentration: 1 μM,replicates: in singlicate; n = 1
AAK1 = tested on: AAK1
ABL1-nonphosphorylated = tested on: ABL1-nonphosphorylated
ABL1-phosphorylated = tested on: ABL1-phosphorylated
ABL2 = tested on: ABL2
ACVR1B = tested on: ACVR1B
ACVR1 = tested on: ACVR1
ACVR2A = tested on: ACVR2A
ACVR2B = tested on: ACVR2B
ACVRL1 = tested on: ACVRL1
ADCK3 = tested on: T1, ADCK3
T1 construct: gene CABC1
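Further: KINOMEscan kinase panel screen.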

Row | SMILES | %Inh (AAK1) [%] | %Inh (ABL1-nonphosphorylated) [%] | %Inh (ABL1-phosphorylated) [%] | %Inh (ABL2) [%] | %Inh (ACVR1B) [%] | %Inh (ACVR1) [%] | %Inh (ACVR2A) [%] | %Inh (ACVR2B) [%] | %Inh (ACVRL1) [%] | %Inh (ADCK3) [%]
1 | NC(=O)c1ccc(-c2cc3ncnc(SCC(=O)O)c3s2)cc1 | 4 | 57 | 20 | 0 | 0 | 0 | 8 | 17 | 0 | 25
2 | N#Cc1cccc(C(=O)NC2CCN(c3ccnc(Nc4ccc(F)cc4)n3)C2)c1 (stereo not shown) [GSK1379708] | 0 | 0 | 0 | 4 | 0 | 31 | 0 | 0 | 0 | 0
3 | CS(=O)(=O)Nc1ccc(-c2ccnc3[nH]ccc23)cc1 [GSK993273] | 79 | 0 | 1 | 16 | 0 | 3 | 0 | 0 | 0 | 12
4 | O=C(Nc1ccccc1)c1cccc(Oc2ccc3nccn3n2)c1 | 1 | 12 | 0 | 3 | 5 | 6 | 0 | 5 | 2 | 19
5 | OCCn1cc(-c2cnc3nnn(Cc4ccc5ncccc5c4)c3n2)cn1 | 0 | 32 | 0 | 0 | 51 | 0 | 0 | 0 | 0 | 0
6 | COc1cccc(OC)c1C(=O)Nc1cccc(-c2nn3ccccc3c2-c2ccnc(Nc3cccc(F)c3)n2)c1 [GSK361065] | 0 | 28 | 18 | 100 | 15 | 17 | 7 | 27 | 7 | 0
7 | COc1cccc(CNC(=O)NC2CCN(c3ccnc(Nc4cc(OC)c(OC)c(OC)c4)n3)C2)c1 (stereo not shown) [GSK1379765] | 54 | 0 | 0 | 20 | 0 | 0 | 0 | 14 | 0 | 24
8 | C[C@@H]1CNc2c(sc3ccc4nc(-c5ccc(O)cc5)ccc4c23)C(=O)N1 | 29 | 48 | 10 | 3 | 22 | 11 | 8 | 52 | 45 | 0
9 | Cn1ccc2ncnc(Oc3ccc(NC(=O)Nc4cccc(C(F)(F)F)c4)c(F)c3)c21 | 15 | 88 | 51 | 29 | 0 | 0 | 32 | 36 | 7 | 18
10 | Cc1nnc(-c2ccc3occ(-c4ccc(S(C)=O)cc4)c3n2)o1 (stereo not shown) | 0 | 43 | 30 | 16 | 0 | 0 | 0 | 0 | 0 | 2
11 | CNC(=O)c1ccccc1Nc1nc(Nc2cccc(CS(C)(=O)=O)c2)ncc1C.O=CO [GSK1520489] | 85 | 99.9 | 99.9 | 99.4 | 71 | 76 | 7 | 54 | 2 | 0
12 | O=C(Nc1n[nH]c2cc(-c3ccco3)ccc12)C1CC1 [SB-737447] | 100 | 37 | 28 | 0 | 5 | 0 | 9 | 0 | 0 | 8
13 | CCCC(=O)Nc1n[nH]c2ncccc12 [SB-601436] | 0 | 24 | 0 | 0 | 0 | 5 | 0 | 0 | 0 | 0
14 | CC(C(=O)NC1CCN(c2ccnc(Nc3ccc(F)cc3)n2)C1)c1ccc(Cl)cc1 (stereo not shown) [GSK1379713] | 14 | 0 | 0 | 9 | 0 | 0 | 0 | 0 | 0 | 0
15 | Cc1ccc(C(=O)Nc2ccc(Oc3ccc4nc(NC(=O)C5CC5)cn4c3)c(F)c2)c(=O)n1-c1ccccc1 | 0 | 100 | 98.3 | 83 | 0 | 0 | 0 | 16 | 0 | 13
16 | FC(F)(F)c1cc(Br)cc(Nc2nccc(-c3cnn4ncccc34)n2)c1 [GW810578] | 32 | 0 | 0 | 0 | 6 | 15 | 13 | 2 | 25 | 10

Source: PMC5540273 (PLoS ONE, 2017)
